Rows were chosen to be rich in hits. Some 2.2% of all compounds tested hit in one or more screens of this group.
PvdQ inh = P. aeruginosa PvdQ acylase inhibition. purified PvdQ acylase, fluorescence plate reader. inhibition, % at 10 µM. hit rate 0.063% among 340,000. AID 488965; in the data active = inhibition above about 30%, passing the limit was not always enough; inconclusive = no clear call, values can overlap the other calls;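 note: 0% = vehicle neutral wells and 100% = reference inhibitor wells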
PHOSPHO1 inh = PHOSPHO1 (human) inhibition; Q8TCT1; recombinant PHOSPHO1, absorbance phosphatase assay; inhibition, % at 13.3 µM; hit rate 1.1% among 290,000; in the data active = inhibition above about 60%
Target sequence (Q8TCT1 whole entry, looked up): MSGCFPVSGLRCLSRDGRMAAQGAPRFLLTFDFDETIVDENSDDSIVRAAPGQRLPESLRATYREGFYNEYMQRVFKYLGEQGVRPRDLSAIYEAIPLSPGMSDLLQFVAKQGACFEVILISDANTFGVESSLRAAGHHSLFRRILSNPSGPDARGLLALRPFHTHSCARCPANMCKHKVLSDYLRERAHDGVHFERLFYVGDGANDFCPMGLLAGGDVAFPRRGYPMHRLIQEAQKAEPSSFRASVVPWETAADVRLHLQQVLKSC
p-CIP stab down = lowers stability of the mouse p/CIP coactivator protein. decrease of EGFP signal, % at 10 µM. Q05BA5. hit rate 0.01% among 290,000. F442A p/CIP-EGFP cells, EGFP fluorescence, 16 h;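 active = EGFP signal decrease of at least 30% at 10 µM or well 3 SD below plate mean, unless failing retest; inactive = the rest, including hits failing retest or dose response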
Mot1-301 SUMO = inhibitors of SUMOylation pathway: yeast Mot1-301 growth rescue; hit rate 1% among 320,000; AID 2716; growth rescue, % at 18.8 µM; S. cerevisiae Mot1-301 growth rescue, ATP luminescence, 38.5C; percent above DMSO median, 100 means doubled;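 active = every valid replicate shows activation above 250% relative to neutral control wells; inactive = the rest, any valid replicate at or below 250%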;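 note: OY570 slx delta 5 strain wells were the positive control but not used for scaling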
HDAC3 inh = inhibitors of human histone deacetylase 3 | recombinant HDAC3, fluorogenic peptide/trypsin coupled, fluorescence | inhibition, % at 8.3 µM | hit rate 0.15% among 320,000 | AID 2718; in the data active = inhibition above about 26%, passing the limit was not always enough; inconclusive = no clear call, values can overlap the other calls
JMJD2C inh = blocks human GASC-1 demethylase activity. Q9H3R0. GST-JMJD2C(1-420) H3K9me3 demethylation, DELFIA europium. inhibition, % at 2.35 µM. hit rate 0.069% among 330,000. AID 2099;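 active = more than half of a compound's replicate wells show inhibition beyond 50%, single wells judged on their own value; inconclusive = some, but no more than half, of replicates pass 50% inhibition; inactive = no replicate passes 50% inhibition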;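 note: signal counts dimethyl H3K9 product captured on neutravidin plate; 0% = median of DMSO wells and 100% = 0.3 times that DMSO median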
An asterisk follows results filed as active; ? = inconclusive; nt = no result shown; + = active, no number.

SMILES	PvdQ inh	PHOSPHO1 inh	p-CIP stab down	Mot1-301 SUMO	HDAC3 inh	JMJD2C inh
COCCNC(=O)C(=O)N/N=C/c1cccs1	-4	65*	-3	nt	3	3
Cc1nc2[nH]c(=S)[nH]c2cc1Br	3	101*	3	-13	1	1
O=C(CC(Nc1ccc(F)cc1)c1ccccc1)c1ccccc1 (stereo not drawn)	15	-14	0	-17	4	0
Fc1ccc(CNCc2cccc(Br)c2)cc1	31*	-12	-8	20	-1	11
O=C(C[n+]1ccccc1)N/N=C/c1cc(Br)cc(Br)c1O	-2	19	4	-18	4	1
Cc1snc2sc(C(=O)c3ccc(Br)cc3)c(N)c12	-15	86*	-9	8	2	3
COCCCNc1nc2c(c(=O)[nH]c(=O)n2C)n1CC(O)COc1ccccc1C (stereo not drawn)	-7	5	-7	-10	6	1
CCOC(=O)c1ccc(N2CSC3=C(C#N)C(c4cccs4)CC(=O)N3C2)cc1 (stereo not drawn)	8	94*	-12	-9	31*	4
CSc1ncccc1C(=O)Nc1ccc(F)c(F)c1F	-9	-7	0	3	-1	7
COc1ccc(/C=C/c2nc3ccccc3n2Cc2ccc(OC)c(OC)c2)cc1	8	-12	-8	353*	4	3
CCCCCCc1c(O)nc(SCCN2CCOCC2)[nH]c1=O	14	68*	-6	370	0	4
CCCCC(=O)Nc1sc(C(=O)N(CC)CC)c(C)c1C(=O)OC	-9	-18	-1	0	3	4
O=C1NC2(CCCC2)C(=O)N1CCS(=O)(=O)Oc1ccccc1	0	65*	-3	3	-5	-22
CCCN(CCC)CCCNC(=O)c1cc2c(=O)[nH]c3ccccc3c2s1	-16	30	-14	-13	-39	-2
C/C(N)=C(/C#N)C(=O)CSc1nc2ccc(C)cc2[nH]1	1	72*	-9	2	0	-14
CC1CN(Cc2c(O)ccc3c2oc(=O)c2ccccc23)CC(C)O1 (stereo not drawn)	13	38	-2	-30	8	54*
COc1ccc2cc(Br)ccc2c1CC(=O)NCCCN1CCOCC1	-16	nt	nt	11	-8	57*
CCCCCCCC(=O)NNC(=O)Cc1ccccc1	-10	22	-15	9	-2	190
COc1ccc(S(=O)(=O)c2nnn(-c3cccc(Cl)c3)c2N)cc1	-2	-20	3	nt	2	3
Cc1cc(C(=O)CSc2nnc(-c3ccccc3)n2C)c(C)n1C	-11	24	-2	-16	-1	8
COc1ccc(C(=O)n2nnc3ccccc32)cc1Br	-10	-47	-9	-8	96*	2
CCN(CCNCC(O)COc1ccccc1C(C)C)c1cccc(C)c1 (stereo not drawn)	-10	33	-2	-43	-1	4
Brc1cccc(-c2nnc3sc(CNCc4ccco4)cn23)c1	-1	83*	2	nt	nt	-7
CCOC(=O)C1=C(C)N=c2s/c(=C/c3ccco3)c(=O)n2C1c1cccc(OC)c1 (stereo not drawn)	nt	66*	-16	4	1	-8
O=C(CSc1nc2ccccc2[nH]1)c1ccc(Cl)s1	-14	103*	-8	7	2	5
SMILES	PvdQ inh	PHOSPHO1 inh	p-CIP stab down	Mot1-301 SUMO	HDAC3 inh	JMJD2C inh
CC(=O)Nc1ccc(NC(=O)C2CC(=O)N(C(C)C)C2)cc1 (stereo not drawn)	-17	40	-12	-20	4	4
Cc1ccc(CN2CCN(Cc3ccc4cccc(F)c4n3)CC2CCO)cc1 (stereo not drawn)	-10	nt	8	102	-4	3
CCOC(=O)CCCn1ncn2c(cc3occc32)c1=O	33*	11	-9	-7	-7	2
COc1ccccc1CCC(=O)Nc1ccc2c(c1)CN(Cc1ccc(CO)o1)CC2	-3	13	13	-12	nt	5
CC(C)N1CC(C(=O)Nc2ccc(Br)c(Cl)c2)CC1=O (stereo not drawn)	-19	1	2	-10	3	69*
COc1ccccc1C(=O)NC(=O)CSc1nncn1C	-6	nt	nt	23	-2	-12
O=S(=O)(NCC1CCCO1)c1cc(Cl)ccc1Cl (stereo not drawn)	5	3	-2	-5	-4	-6
O=S(=O)(NC1=NCCCCC1)c1ccc2ccccc2c1	-14	-16	-4	4	-9	4
CCn1c(SCc2nc3sc(C(=O)O)c(C)c3c(=O)[nH]2)nc2ccccc21	-7	26	0	65	0	-3
Cc1cccc(NC(=S)NNC(=O)c2ccccc2OC(F)F)c1	-1	72*	-12	-3	3	-6
CCOCCCNC(=S)N(CCN(C)C)Cc1cc2cc3c(cc2[nH]c1=O)OCCO3	0	-8	1	-13	35*	-6
CC(C)c1ccc(NC(=O)C2CCCCC2C(=O)O)cc1 (stereo not drawn)	2	-7	-1	+	-1	28
CC(C)OC(=O)Cn1nc(C(c2ccccc2)c2ccccc2)oc1=O	-13	56	-3	13	-3	-2
CSc1ncccc1C(=O)OCC(=O)C(C)(C)C	-16	13	-25	-3	-3	17
CCCNC(C)C(=O)Nc1c(C)csc1C(=O)OC (stereo not drawn)	-5	nt	nt	12	-14	nt
Cn1ccnc1SCC(=O)c1ccc(C#N)cc1	-8	19	-15	-14	36*	-1
COc1cc(/C=N/n2cc(-c3ccccc3)[nH]c2=S)cc(OC)c1O	-4	25	-10	540*	nt	1
COc1ccc(-n2c(SCC(=O)Nc3ccc4c(c3)OCO4)nc3c(c2=O)SCC3)cc1	-8	61*	-9	-5	nt	-10
Cn1cc(/C=N/n2cnc3sc4c(c3c2=O)CCCC4)c2ccccc21	-3	62*	-3	293	2	-2
Nc1ccc(Nc2nc(-c3ccncc3)cs2)cc1	-9	81*	0	-7	-5	3
CC(=O)c1ccc(NC(=O)CSc2nnc(NC(=O)c3ccco3)s2)cc1	-15	48	8	-11	4	-1
CN(CC(=O)NC(=O)NC1CCCCC1)CC(=O)Nc1ccc(Cl)cc1	-12	nt	nt	-20	13	2
CCOC(=O)c1[nH]ncc1CN1CCC(Cc2cccc(OC)c2)(C(=O)OCC)CC1	-8	20	-5	165	nt	-2
CCc1cc2cccc(C)c2nc1SCC(=O)c1ccc(NC(C)=O)cc1	-10	-14	-6	8	0	3
CS(=O)(=O)N1CCN(C(=O)CCC2CCCC2)CC1	-5	14	-14	332*	1	-8

Source: PubChem (several laboratories)
